Test results published in PMC11062922 (Nature Chemical Biology, 2023).
Where two headings read alike, the source gives them in different places.

Columns and labels:
Design in all cases: species or system human, MV4-11 + K-562 + COLO205 + SK-N-BE2 + OVCAR-8
ACVR1B = details: read-out: apparent Kd, n = 1
CSNK1D = details: read-out: apparent Kd, compound concentrations: 100 nM and 1000 nM (sheet 'Samples'), n = 1
NQO1 = details: read-out: apparent Kd, n = 1
PRKD2 = details: read-out: apparent Kd; compound concentrations: 100 nM and 1000 nM (sheet 'Samples'), CATDS: 9.0452620049035204E-2; n = 1
PRKD3 = details: read-out: apparent Kd; compound concentrations: 100 nM and 1000 nM (sheet 'Samples'), CATDS: 9.3266966311560201E-2; n = 1
RIPK2 = details: read-out: apparent Kd, compound concentrations: 100 nM and 1000 nM (sheet 'Samples'), n = 1
TGFBR1 = details: read-out: apparent Kd, n = 1
TGFBR2 = details: read-out: apparent Kd, compound concentrations: 100 nM and 1000 nM (sheet 'Samples'), n = 1
ADRBK1 = details: read-out: apparent Kd; compound concentrations:100 nM and 1000 nM (sheet 'Samples'); n = 1
AKT1 = details: read-out: apparent Kd; compound concentrations:100 nM and 1000 nM (sheet 'Samples'); n = 1
AKT2 = details: read-out: apparent Kd; compound concentrations:100 nM and 1000 nM (sheet 'Samples'); n = 1
CDC42BPG = details: read-out: apparent Kd; compound concentrations:100 nM and 1000 nM (sheet 'Samples'); n = 1
CDK6 = details: read-out: apparent Kd; compound concentrations:100 nM and 1000 nM (sheet 'Samples'); n = 1
CSNK1A1 = details: read-out: apparent Kd; compound concentrations:100 nM and 1000 nM (sheet 'Samples'); n = 1
MAP2K1 = details: read-out: apparent Kd, n = 1
MAP2K2 = details: read-out: apparent Kd; compound concentrations:100 nM and 1000 nM (sheet 'Samples'); n = 1
PYGL = details: read-out: apparent Kd; compound concentrations:100 nM and 1000 nM (sheet 'Samples'); n = 1
RIOK2 = details: read-out: apparent Kd; compound concentrations:100 nM and 1000 nM (sheet 'Samples'); n = 1
TP53RK = details: read-out: apparent Kd; compound concentrations:100 nM and 1000 nM (sheet 'Samples'); n = 1
AGPS = details: read-out: apparent Kd; compound concentrations: 100 nM and 1000 nM (sheet 'Samples'), CATDS: 9.4477869255485902E-2; n = 1
CSNK1E = details: read-out: apparent Kd; compound concentrations: 100 nM and 1000 nM (sheet 'Samples'), CATDS: 9.3377022470402096E-2; n = 1
ILK = details: read-out: apparent Kd; compound concentrations: 100 nM and 1000 nM (sheet 'Samples'), CATDS: 9.8525851125826097E-2; n = 1
MAPK14 = details: read-out: apparent Kd; compound concentrations: 100 nM and 1000 nM (sheet 'Samples'), CATDS: 0.13638952707170801; n = 1
MAPKAPK2 = details: read-out: apparent Kd; compound concentrations: 100 nM and 1000 nM (sheet 'Samples'), CATDS: 0.13321456142161001; n = 1
MDN1 = details: read-out: apparent Kd; compound concentrations: 100 nM and 1000 nM (sheet 'Samples'), CATDS: 9.4286494514119495E-2; n = 1
TESK2 = details: read-out: apparent Kd; compound concentrations: 100 nM and 1000 nM (sheet 'Samples'), CATDS: 9.9817052034954598E-2; n = 1
ACVR1 = details: read-out: apparent Kd; compound concentrations: 100 nM and 1000 nM (sheet 'Samples'), CATDS: 5.3500871089908003E-2; n = 1
ACVR2B = details: read-out: apparent Kd; compound concentrations: 100 nM and 1000 nM (sheet 'Samples'), CATDS: 0.67080964654625497; n = 1
BCR = details: read-out: apparent Kd; compound concentrations: 100 nM and 1000 nM (sheet 'Samples'), CATDS: 8.1652957748264393E-2; n = 1
BMPR1B = details: read-out: apparent Kd; compound concentrations: 100 nM and 1000 nM (sheet 'Samples'), CATDS: 7.3247906456106002E-2; n = 1
CDC7 = details: read-out: apparent Kd; compound concentrations: 100 nM and 1000 nM (sheet 'Samples'), CATDS: 4.9206883035311198E-2; n = 1
CDK4 = details: read-out: apparent Kd; compound concentrations: 100 nM and 1000 nM (sheet 'Samples'), CATDS: 4.8870042780869302E-2; n = 1
EPHA1 = details: read-out: apparent Kd; compound concentrations: 100 nM and 1000 nM (sheet 'Samples'), CATDS: 7.9880542471912896E-2; n = 1
GAK = details: read-out: apparent Kd; compound concentrations: 100 nM and 1000 nM (sheet 'Samples'), CATDS: 0.131761231196901; n = 1
NLK = details: read-out: apparent Kd; compound concentrations: 100 nM and 1000 nM (sheet 'Samples'), CATDS: 5.29869352744404E-2; n = 1
RIPK3 = details: read-out: apparent Kd; compound concentrations: 100 nM and 1000 nM (sheet 'Samples'), CATDS: 5.9537511979901002E-2; n = 1
[1] = compound concentrations:100 nM and 1000 nM (sheet 'Samples')

Nc1nc(-c2ccccn2)c(-c2ccc3ncccc3n2)s1 [GW693481X]
potency estimated from few doses (ACVR1B; compound concentrations: 100 nM and 1000 nM (sheet 'Samples'), CATDS: 0.44423819438106199): 18.9 nM
potency estimated from few doses (CSNK1D; CATDS: 0.10134290714946401): 1410 nM
potency estimated from few doses (NQO1; compound concentrations: 100 nM and 1000 nM (sheet 'Samples'), CATDS: 9.3669265888158104E-2): 1850 nM
potency estimated from few doses (PRKD2): 2110 nM
potency estimated from few doses (PRKD3): 1880 nM
potency estimated from few doses (RIPK2; CATDS: 0.125372096454309): 727 nM
potency estimated from few doses (TGFBR1; compound concentrations: 100 nM and 1000 nM (sheet 'Samples'), CATDS: 0.486387422395817): 16 nM
potency estimated from few doses (TGFBR2; CATDS: 0.106428788110752): 1200 nM

COc1ccccc1-c1cc(/C=C2\C(=O)Nc3ncc(Br)cc32)cc(Br)c1O [GW442130X]
potency estimated from few doses (ACVR1B; [1]): 646 nM
potency estimated from few doses (ADRBK1): 1960 nM
potency estimated from few doses (AKT1): 1540 nM
potency estimated from few doses (AKT2): 1120 nM
potency estimated from few doses (CDC42BPG): 453 nM
potency estimated from few doses (CDK6): 1940 nM
potency estimated from few doses (CSNK1A1): 1780 nM
potency estimated from few doses (MAP2K1; [1]): 1650 nM
potency estimated from few doses (MAP2K2): 1580 nM
potency estimated from few doses (NQO1; [1]): 1260 nM
potency estimated from few doses (PYGL): 1840 nM
potency estimated from few doses (RIOK2): 1450 nM
potency estimated from few doses (TGFBR1; [1]): 592 nM
potency estimated from few doses (TP53RK): 1740 nM

CN1CCN(CCCNc2nccc(-c3c(-c4ccc(F)cc4)nn4cc(C(F)(F)F)ccc34)n2)CC1 [GW621581X]
potency estimated from few doses (ACVR1B; compound concentrations: 100 nM and 1000 nM (sheet 'Samples'), CATDS: 0.17734677143715399): 667 nM
potency estimated from few doses (AGPS): 2190 nM
potency estimated from few doses (CSNK1D; CATDS: 0.11827296398223): 1330 nM
potency estimated from few doses (CSNK1E): 2250 nM
potency estimated from few doses (ILK): 1970 nM
potency estimated from few doses (MAPK14): 1020 nM
potency estimated from few doses (MAPKAPK2): 1070 nM
potency estimated from few doses (MDN1): 2200 nM
potency estimated from few doses (TESK2): 1910 nM

Oc1cc(Nc2ccnc3cc(I)ccc23)ccc1F [GW552771X]
potency estimated from few doses (ACVR1B; compound concentrations: 100 nM and 1000 nM (sheet 'Samples'), CATDS: 5.5704311303099698E-2): 1050 nM
potency estimated from few doses (ACVR1): 1220 nM
potency estimated from few doses (ACVR2B): 4.54 nM
potency estimated from few doses (BCR): 339 nM
potency estimated from few doses (BMPR1B): 452 nM
potency estimated from few doses (CDC7): 1710 nM
potency estimated from few doses (CDK4): 1760 nM
potency estimated from few doses (EPHA1): 359 nM
potency estimated from few doses (GAK): 109 nM
potency estimated from few doses (MAP2K1; compound concentrations: 100 nM and 1000 nM (sheet 'Samples'), CATDS: 4.7289887756517802E-2): 2050 nM
potency estimated from few doses (NLK): 1260 nM
potency estimated from few doses (RIPK2; CATDS: 0.100310805321257): 204 nM
potency estimated from few doses (RIPK3): 838 nM
potency estimated from few doses (TGFBR2; CATDS: 0.233102504079717): 32.2 nM
